Screening results deposited in PubChem BioAssay by several laboratories.
E coli growth-1 = counter-screen for AddAB inhibitors: E. coli growth inhibition; E. coli V3065 growth, OD600 absorbance, 18 h; inhibition, % at 11.9 µM; actives 0.27% (n = 330,000);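 active means inhibition above the campaign's mean inhibition across all tested compounds plus 3 SD, cut at about 9.9% in these data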;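 further: uninfected addAB+ strain grown without phage in ampicillin broth; 0% = DMSO wells and 100% = ciprofloxacin 0.95 µg/ml wells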
phage Ecoli inh = E. coli growth loss with phage present | growth absorbance | inhibition, % at 11.9 µM | actives 0.26% (n = 360,000) | AID 651602; in the data active means inhibition above about 11%
E coli growth-2 = E. coli growth inhibition; Escherichia coli growth, OD600, 23 h; hits give low values; OD600 absorbance (no concentration beside the values); actives 0.21% (n = 330,000); AID 1053175;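 active means OD600 absorbance below the run mean of sample wells minus 3.6 SD, in any replicate, cut at about 0.56 in these data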
AddAB inh = less growth of phage-infected E. coli with AddAB | E. coli expressing H. pylori AddAB, absorbance growth | actives 0.29% (n = 330,000) | inhibition, % at 11.9 µM; in the data active means inhibition above about 12%;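 further: 0% = vehicle wells of infected cells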
Tat transport = blocks Tat-dependent protein export in E. coli; inhibition, % at 10 µM; E. coli MC4100 TorA-mCherry Tat export, fluorescence; actives 0.036% (n = 340,000);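 active means mean replicate inhibition at least 50% and at least half of replicates individually reaching 50%; inconclusive means only one of the two criteria met; inactive means neither criterion met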;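 further: exported cargo escapes ClpAP degradation while cytoplasmic cargo is degraded and loses fluorescence; 0% = median of neutral control wells and 100% = median of NaSCN control wells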
AddAB conf = confirmation screen: growth loss of phage-infected E. coli expressing H. pylori AddAB | shares compounds with AddAB inh | E. coli V3065 expressing H. pylori AddAB, T4 phage, OD; T4 phage with gene 2 nonsense mutations | inhibition, % at 11.9 µM | actives 64% (n = 880);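 active means mean inhibition above a set limit taken from the earlier primary screen, cut at about 13% in these data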;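 further: higher means less bacterial growth since AddAB block lets phage replicate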
RecBCD counter = reduces growth of phage-infected RecBCD+ E. coli, AddAB inhibitor counter-screen; shares compounds with AddAB inh; E. coli V66 + mutant T4 phage, OD growth; inhibition, % at 11.9 µM; actives 73% (n = 880);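 active means mean inhibition above the mean of solvent-only control wells plus 3 SD, cut at about 4% in these data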;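 further: optical density read after an 18 h incubation at 37 °C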
bact viab count = counter-screen: bacterial growth inhibition; shares compounds with AddAB inh; bacterial viability, absorbance (AddAB counterscreen); inhibition, % at 11.9 µM; actives 35% (n = 880); in the data active means inhibition above about 25%
Active calls of the source: *; ? = inconclusive; . = no result given. An excerpt weighted towards active compounds, which were near 0.5% of everything screened.

SMILES	E coli growth-1	phage Ecoli inh	E coli growth-2	AddAB inh	Tat transport	AddAB conf	RecBCD counter	bact viab count
O=C(CCNC(=O)c1ccco1)Nc1cccc(Br)c1	2	3	0.67	14*	-7	7	4	1
O=C(Cn1cnc2ccccc2c1=O)NCCC(=O)N1CCN(c2ccccc2)CC1	2	2	0.68	1	-8	.	.	.
CCOC(=O)c1c(CN2CCN(CCO)CC2)n(-c2ccccc2)c2cc(Br)c(O)cc12	-2	-2	0.67	1	0	.	.	.
C/C(=N\OCc1nc2ccccc2c(=O)n1/N=C/c1cc(C)cc([N+](=O)[O-])c1O)c1ccccc1	9	9	.	8	-1	.	.	.
Cc1ccc(NC(=O)NNC(=O)c2cc3ccccc3cc2O)cc1C	5	7	0.67	9	0	.	.	.
Cc1ccc(/C=C2\C(=O)Nc3ccccc32)o1	19*	17*	0.51*	62*	3	98*	14*	44*
COc1ccc(N2C(=O)C3CCCN3C2c2cccc(OC)c2OC)cc1 (stereo not drawn)	4	1	0.69	14*	-13	1	1	-2
O=C(CN1C(=O)S/C(=C\c2ccc(Cl)cc2)C1=O)NNC(=O)c1ccccc1O	6	9	0.68	16*	-3	9	5.5*	9
Cc1ccc(N=C2C(=S)N(c3ccc(C)cc3)C(=N)N2/N=C/c2ccc(Cl)cc2)cc1	1	4	.	2	-2	.	.	.
Cc1cc(-c2nnc(CCC(=O)NC(C)c3cccc4ccccc34)o2)no1 (stereo not drawn)	0	-1	0.71	2	-4	.	.	.
CCOC(=O)c1ccc(S(=O)(=O)N2CCN(C(=O)c3cccc(S(=O)(=O)N4CC(C)OC(C)C4)c3)CC2)cc1 (stereo not drawn)	.	4	0.67	.	1	.	.	.
CC(c1ccccc1C(=O)O)c1cc(F)cc2ccccc12 (stereo not drawn)	.	3	0.67	.	.	.	.	.
O=C(CN1C(=O)S/C(=C\c2ccc(O)cc2)C1=O)c1ccccc1	0	3	.	1	-12	.	.	.
CCOCCCn1c(SC(C(=O)Nc2cc(C)ccc2C)c2ccccc2)nnc1-c1ccc(Cl)cc1 (stereo not drawn)	68*	1	0.78	33*	-3	2	-1	-3
COc1ccc(Cc2nnc(NN)[nH]c2=O)cc1OC	93*	0	0.081*	97*	12	99*	11*	97*
O=C(c1ccc([N+](=O)[O-])o1)N1CCOCC1	11*	11	0.54	17*	-13	64*	8.5*	16
CCn1c(O)c(C=NN=C2CCCC2)c2ccc(C3=NNC(=O)CC3)cc21	.	.	0.71	.	.	.	.	.
CC(C)CC(=O)Nc1ccccc1N1CCN(c2ccccc2)CC1	7	0	0.66	15*	8	-4	0	-5
CCN1CCN(C2=C(NS(=O)(=O)c3ccc(Br)cc3)C(=O)c3ccccc3C2=O)CC1	11*	7	0.7	14*	-7	3	2	-2
CCC(=O)NC(c1ccccc1OC)c1ccc2cccnc2c1O (stereo not drawn)	24*	.	0.66	28*	-8	18*	23*	15
COC(=O)/C(=C\c1ccc([N+](=O)[O-])o1)NC(=O)c1ccccc1	1	2	0.71	1	2	.	.	.
Cc1cc(C)cc(N(CCC(=O)Nc2nnc(C3CC3)s2)S(=O)(=O)c2ccc(Cl)cc2)c1	0	2	0.7	1	-2	.	.	.
C=CCNC(=S)N1CCN(c2ncc3c(=O)c(C(=O)O)cn(CC)c3n2)CC1	11*	3	0.46*	20*	7	89*	3	26*
O=C(Cn1cc(C(=O)c2ccco2)c2ccccc21)Nc1ccccc1F	11*	10	0.66	13*	-5	11	11*	11
COc1cc(-c2cc(=O)c3c(O)c(OC)c(OC)c(O)c3o2)ccc1O	3	7	0.75	9	11	.	.	.
SMILES	E coli growth-1	phage Ecoli inh	E coli growth-2	AddAB inh	Tat transport	AddAB conf	RecBCD counter	bact viab count
Cc1ccccc1-c1nc(CN2CCC(C(=O)O)CC2)c(C)o1	6	1	0.7	20*	?	4	1	-3
CCCCCC(=O)NCc1c(C(F)(F)F)nn(C)c1N1CCOCC1	97*	0	0.71	98*	0	-3	1	0
COc1ccc(-n2c(C)cc(/C=N/Nc3nnc(C)n3N)c2C)cc1	3	1	.	14*	-17	6	1	-3
COc1ccc(-c2nnc(NC(=O)c3ccc(F)cc3)o2)cc1	5	4	0.55	15*	7	17*	12*	5
CCOC(=O)c1ccccc1NC(=O)CSc1ccc(-c2ccccn2)nn1	13*	9	0.7	13*	12	6	7.8*	6
CC1(C(=O)NS(=O)(=O)c2ccc(F)cc2F)CCN1C(=O)CC1CCCC1 (stereo not drawn)	.	2	.	.	.	.	.	.
Nc1nonc1-n1nnc(C(=O)NN=Cc2c(Cl)cccc2Cl)c1CN1CCOCC1	.	.	0.68	.	.	.	.	.
CCN1CCC2(CC1)C(C#N)=C(N)Oc1c2sc2nc(C)cc(C)c12	-3	2	0.79	2	6	.	.	.
O=C(N/N=C\c1ccc2c(c1)OCO2)c1ccc(Cn2cc(Br)c([N+](=O)[O-])n2)o1	20*	2	.	23*	-5	6	0	2
O=C(Oc1cccc2cccnc12)c1cccc([N+](=O)[O-])c1	0	1	0.62	1	-6	.	.	.
CCNC(=S)N1CCC(C(=O)c2ccc(F)cc2)CC1	.	3	.	.	.	.	.	.
Cc1ccc(C(=O)Nc2ccccc2C(=O)O)cc1NC(=O)COc1c(C)cccc1C	1	4	0.69	0	-6	.	.	.
Cc1ccc(C(=O)N/N=C/c2ccc(-c3ccccc3[N+](=O)[O-])o2)cn1	-1	1	.	1	-4	.	.	.
CC1CCN(c2ccc(/C=N\Nc3nncn3N)cc2[N+](=O)[O-])CC1	5	3	.	15*	-9	-2	0	-5
COc1ccccc1OCCNC(=O)Cc1ccc(S(=O)(=O)N2CCOCC2)s1	2	4	0.67	2	?	.	.	.
CCOc1ccc(Cc2onc3c2C(=O)CCC3)cc1OCC	97*	3	0.71	99*	6	-1	0	0
CCC(C)C(NC(=O)C(C)NC(=O)CNC(=O)OC(C)(C)C)C(N)=O (stereo not drawn)	0	5	0.66	0	7	.	.	.
O=C(NNC(=O)C1CCN(S(=O)(=O)c2c(Cl)cccc2Cl)CC1)c1ccccc1O	10	10	0.69	13*	2	9	6.2*	6
O=C1C2CCCN2C(c2ccccc2)N1c1cccc(Cl)c1 (stereo not drawn)	1	2	0.65	119*	2	-3	0	-3
CC(=O)N1CCN(c2ccc(NC(=O)c3ccc([N+](=O)[O-])o3)cc2Cl)CC1	5	6	0.62	14*	-4	56*	4.9*	15
CS(=O)(=O)N(CC(=O)NCc1ccc2c(c1)OCO2)C1CCCCC1	2	4	0.69	5	-3	.	.	.
